Assay results taken from PubChem BioAssay AID1851 (National Center for Advancing Translational Sciences (NCATS), 2009).
About 5,800 (36%) of roughly 16,000 compounds were called active. About 23% were inconclusive and are not listed. The list shows a part of the results. Unmarked numbers belong to inactive results. Calls come from the whole dose curve; as a rule, active = well fitted curve in the direction sought with a large enough effect; inconclusive = small, poorly fitted or top-dose-only effect, or effect the other way; inactive = no such curve, though single readings can be large or run the other way.

The molecules below were run against Cytochrome P450 2C19 (Homo sapiens) (UniProt P33261) (assay: Cytochrome panel assay with activity outcomes). Details: recombinant CYP, pro-luciferin dealkylation, luminescence, p450-cyp2c19; series mostly up to 57.1 µM; activity, negative = inhibition: at the top concentration.
Cytochrome P450 2C19 (Homo sapiens), sequence (P33261 whole entry, looked up): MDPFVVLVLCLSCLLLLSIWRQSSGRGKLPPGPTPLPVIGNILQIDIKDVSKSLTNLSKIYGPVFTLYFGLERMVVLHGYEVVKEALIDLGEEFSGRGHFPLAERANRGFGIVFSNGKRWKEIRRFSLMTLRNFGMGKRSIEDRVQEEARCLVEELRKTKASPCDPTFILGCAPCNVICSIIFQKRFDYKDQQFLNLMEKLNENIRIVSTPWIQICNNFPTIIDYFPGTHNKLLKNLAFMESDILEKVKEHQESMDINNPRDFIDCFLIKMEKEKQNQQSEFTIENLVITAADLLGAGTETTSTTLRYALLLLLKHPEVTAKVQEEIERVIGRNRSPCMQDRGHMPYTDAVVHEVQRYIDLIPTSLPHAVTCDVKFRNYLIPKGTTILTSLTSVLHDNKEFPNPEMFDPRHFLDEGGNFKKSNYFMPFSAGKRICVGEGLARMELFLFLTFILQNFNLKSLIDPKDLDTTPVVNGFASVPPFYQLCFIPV
% is set by controls: 0 for no effect and ±100 for the full control effect.

Structure (SMILES)	activity, negative = inhibition	AC50
C[C@@H]1NCC[C@H](CC(=O)O)[C@H]1CC(=O)O	4.52% [at 11.4 µM]	
CCSc1nc2c(c(=O)[nH]1)C(c1ccccn1)C1=C(CC(C)(C)CC1=O)N2 (stereo unspecified)	-2.31%	
NC(N)=NC(=O)c1nc(Cl)c(N)nc1N	-14.1%	
COc1cccc(-c2nc(N(C)Cc3ccco3)c3ccccc3n2)c1		20 µM (active)
CCN1C(=O)C=CC1=O	-21.9%	
CCN(CC)C(=O)c1ccc(O)c(OC)c1	2.06% [at 25.6 µM]	
NC(=S)Nc1cccc2cccnc12	-16.1%	
COC(=O)C(Cc1ccc(OC(=O)c2ccc(Cl)cc2)cc1)N1Cc2ccccc2C1=O (stereo unspecified)		2.82 µM (active)
CCOC(=O)c1cnn(-c2ccccc2)c1-n1cccc1C(=O)C(=O)Nc1ccccc1C(F)(F)F		7.94 µM (active)
CCOc1ccc(-c2cc(CCCC(=O)NCCc3ccc(OC)c(OC)c3OC)no2)cc1		1.58 µM (active)
COc1cccc(NC(=S)N(CCc2nc3cc(C)c(C)cc3[nH]2)Cc2cccnc2)c1		3.98 µM (active)
COc1ccc(-n2c(-c3cnccn3)n[nH]c2=S)cc1	-4.23%	
O=C(NCCCc1ccccc1)c1cccs1		2.51 µM (active)
Cc1cc(NC(=O)CN2C(=O)NC(C)(c3ccc(OC(F)F)cc3)C2=O)no1 (stereo unspecified)	-9.86%	
CS(=O)(=O)N1CCC2(CCN(C(=O)Nc3cccc(F)c3)CC2)CC1	28.3%	
Cc1ccc(NC(=O)c2cccc(N(C)C)c2)cc1NC(=O)c1ccc(O)cc1	42%	
COc1cccc(-c2ccc3ncnc(NCc4ccc(OC)cc4OC)c3c2)c1		10 µM (active)
COC(=O)c1cc(/C=C/c2ccccc2)on1		35.5 µM (active)
CC1CCCC(n2c(=S)[nH]c3ccccc3c2=O)C1C (stereo unspecified)		0.1 µM (active)
CCOC(=O)C1CCCN(C(=O)CSCc2ccccc2)C1 (stereo unspecified)		11.2 µM (active)
CCNc1ncc2nc(-c3cccs3)c(=O)n(CCC#N)c2n1	-20.2%	
FC(F)(F)c1ccccc1-c1ccc2ncnc(NCc3cccs3)c2c1		3.16 µM (active)
c1ccc(-n2ncc3c2ncn2cnnc32)cc1	-25.1%	
O=C(ON=C1CCN(S(=O)(=O)c2ccccc2)CC1)c1ccccc1	-10.7%	

Structure (SMILES)	activity, negative = inhibition	AC50
CC1CCCCN1c1cc(C#N)c(C#N)cc1[N+](=O)[O-] (stereo unspecified)		4.47 µM (active)
CC(=O)OC[C@@H]1O[C@H](CCO/N=C(\C)CCN2CCc3nc(-c4ccccc4)c(-c4ccccc4)cc3C2)C=C[C@@H]1OC(C)=O	-28.2% [at 11.4 µM]	
COc1ccc(CNc2nc(-c3ccc(C(=O)N(C)C)cc3)nc3ccccc23)c(OC)c1		15.8 µM (active)
CC(=O)N(C[C@@H](C)C(=O)O)c1c(I)cc(I)c(N)c1I	-29.6% [at 25.6 µM]	
O=C(Cc1cccc2ccccc12)N/N=C/c1ccc(Sc2nc3ccccc3s2)o1		0.891 µM (active)
Cn1c(Cc2cccc3ccccc23)nnc1SCC(=O)N1CCN(c2ccccc2)CC1		25.1 µM (active)
Cc1cc(=O)oc(C)c1C(=O)NCc1cccnc1	12.1%	
Cc1nc2ncnn2c(C)c1CCC(=O)NCCC1=CCCCC1	-16.8%	
CN(C)C[C@H]1CCC2=C(C1=O)C(c1ccc(Cl)c(Cl)c1)C1=C(CC[C@H](CN(C)C)C1=O)O2	13.9% [at 11.4 µM]	
COc1ccc(C(=O)N/N=C/c2cccc3cccnc23)cc1		28.2 µM (active)
FC(F)(F)c1cc(CN2CC3(CCNCC3)C2)cc(C(F)(F)F)c1	10.5%	
O=C(Nc1cc(C(F)(F)F)ccc1-n1cncn1)c1ccc(Br)cc1		2.24 µM (active)
CCOc1cc(/C=C2\C(=O)N(Cc3ccc(C)cc3)C(C)=C2C(=O)OC)ccc1O		3.98 µM (active)
Cc1ccc(CONC(=O)/N=C/N(C)C)cc1		4.47 µM (active)
CN1CCN(CC(O)c2ccccc2)CC1 (stereo unspecified)	-12.4%	
Cc1cc(=Nc2ccc3c(c2)c(N)cc(C)[n+]3C)nc(N)n1C	35.5% [at 11.4 µM]	
C=C1C(=O)C=C2CN(C(=O)c3ccccc3)[C@@](Cc3ccc(OC)cc3)(C(=O)OC)[C@@H]12		20 µM (active)
CCOc1ccc(C(=O)Nc2ccccc2N2CCCC2)cc1		15.8 µM (active)
CCC(=O)O[C@@H]1[C@H](C)O[C@H](O[C@H]2[C@@H](N(C)C)[C@H](O)[C@@H](O[C@@H]3[C@@H](CC=O)C[C@@H](C)[C@@H](O)/C=C\C=C/C[C@@H](C)OC(=O)C[C@@H](OC(=O)CC)[C@H]3OC)O[C@H]2C)C[C@]1(C)O	-40.3% [at 25.6 µM]	
Cc1[nH]c(N)nc(=S)c1CCC(=O)O	3.33% [at 11.4 µM]	
CC[C@H](Cc1c(I)cc(I)c(N)c1I)C(=O)O	-35.8% [at 25.6 µM]	
C/C(CCN1CCCCc2nc(C)c(C)cc21)=N\O[C@@H](C)c1cc(-c2c(C)cc(C)cc2C)no1	-41.4% [at 11.4 µM]	
COc1ccc(C(=O)NC(=S)NC(C)(C)C)cc1Br		3.55 µM (active)
O=C(OCc1nnc(-c2ccccc2)o1)c1ccc2c(c1)OCCO2		8.91 µM (active)

Structure (SMILES)	activity, negative = inhibition	AC50
CN1CC[C@@]2(CCN3CCc4c(oc5ccccc45)[C@@H]3C2)N(C)C1=O	-17.7%	
O=S(=O)(c1ccccc1)N1CCC2(CC1)CN(Cc1ccccc1)C2	-18.1%	
Nc1nc(Br)c2c(F)cccc2c1-c1ccc(Cl)cc1		1.26 µM (active)
Cc1ccc(NC(=O)NCCCc2ccccc2)cc1		2.51 µM (active)
CC1=CC(=O)CC(C)(C)[C@]1(O)/C=C\C(C)=C\C(=O)O	-25.7% [at 11.4 µM]	
Cc1cc(=O)c2c(O)c(O)ccc2o1	-24.3%	
CN(Cc1cc2ccccc2[nH]c1=O)S(C)(=O)=O	-24.3%	
COc1ccc(OC[C@@H](CO)OC)cc1	28.9% [at 11.4 µM]	
Cc1cccc(NC(=S)Nc2ccc(Br)cc2)c1		0.708 µM (active)
CCOc1cc(/C=N/O)cc(Cl)c1OC		20 µM (active)
CC1=C(C(=O)Nc2ccccc2F)C(c2ccsc2)C2=C(CC(c3ccccc3)CC2=O)N1 (stereo unspecified)		5.01 µM (active)
Fc1ccc(-c2[nH]ncc2-c2nnnn2-c2ccccc2)c(F)c1		0.631 µM (active)
CCCn1nnc(NC(=O)Cc2ccccc2)n1		10 µM (active)
Nc1ncnc(N(c2ccccc2)C2CCCCC2)c1[N+](=O)[O-]	-9.85%	
COc1ccc2[nH]cc(CCNc3ccnc(-c4ccccc4C)n3)c2c1		2.51 µM (active)
COCC(=O)O[C@]1(CCN(C)CCCc2nc3ccccc3[nH]2)CCc2cc(F)ccc2[C@@H]1C(C)C	-8.93%	
Cc1ccc(S(=O)(=O)N(CCCN2CCCC2=O)Cc2cc3c(C)ccc(C)c3[nH]c2=O)cc1		11.2 µM (active)
CC(CCc1ccccc1)NC(=O)/C=C/c1ccccc1 (stereo unspecified)		8.91 µM (active)
Nn1c(SCC(=O)N2CCOCC2)nnc1-c1ccccc1Cl	8.68%	
Cc1nc(-c2cccnc2)sc1C(=O)Nc1ccc(Cl)cc1		11.2 µM (active)
O[C@@H](c1ccccc1)C1CCN(CCc2ccccc2)CC1	-43.7%	
NCS(=O)(=O)O	8.81% [at 11.4 µM]	
CCOC(=O)C(=CNc1cccc(C)c1C)C(=O)OCC	16.7%	
Cc1nn(-c2ccc(F)cc2)c(Cl)c1/C=C(\CCC(=O)O)c1nc2ccccc2s1		15.8 µM (active)

Structure (SMILES)	activity, negative = inhibition	AC50
C[C@@H]1c2ccccc2CN1CC1=NCCN1	-9.19%	
C[C@@H]1CN2[C@H](c3ccc(Br)cc3)[C@H](C)CC[C@H]2C(=O)O1	-28.6% [at 11.4 µM]	
O=C(NNC(=S)Nc1ccccc1)c1ccco1	21.4%	
Cc1cccc(NC(=S)NNC(=O)CC(C)O)c1C (stereo unspecified)	-0.296%	
C=CC[C@@H]1C=C[C@H](O/N=C(\C)CCN2CCCCc3nc(C)c(C)cc32)[C@H](CO)O1	21.2% [at 11.4 µM]	
CC(C)CNC(=O)CCCc1c[nH]c2ccccc12		2.24 µM (active)
CCOc1ccc(NC(=O)CSc2nc(C)c3c(c2C#N)CCCC3)cc1		2.82 µM (active)
O=C(CC(NS(=O)(=O)c1ccc(Cl)cc1)c1ccco1)NCc1ccco1 (stereo unspecified)		7.94 µM (active)
C[C@H](CN(C)C)C(=O)c1ccccc1C(=O)O	12.3% [at 11.4 µM]	
O=c1cnc2cnc(Nc3ccccc3)nc2n1C[C@H]1CCCO1	-34.8%	
CC(C)=NOC[C@@H](O)COCc1ccco1	-10.6% [at 11.4 µM]	
O=C(CCN1C(=O)c2cccc3cccc(c23)C1=O)N1CCN(Cc2ccc3c(c2)OCO3)CC1		1.58 µM (active)
CN(C)c1ncc2ncc(=O)n(CCC#N)c2n1	-36.6%	
COc1ccc2cc(C)c3nnc(SCC(=O)Nc4nc(-c5ccccc5)cs4)n3c2c1		5.01 µM (active)
CO[C@H]1COC(=O)[C@@H](C)COC(=O)[C@@H](COCc2ccccc2)NC(=O)C/C=C\[C@H]1C	37.5% [at 11.4 µM]	
O=C1NC(c2ccccc2)=NC1(NS(=O)(=O)c1ccccc1)C(F)(F)F (stereo unspecified)	9.27%	
CCOC(=O)CCN1C(=O)[C@H]2[C@H]3[C@H](O)[C@H](O)C/C(=N/OC/C=C(\C)CCC=C(C)C)[C@@H]3CC[C@@H]2C1=O	6.34% [at 11.4 µM]	
O=C(CCN1CCCCC1)c1csc2ccccc12	-22.7% [at 11.4 µM]	
O=C(CN1CCN(C2CCCCC2)CC1)NCCC1=CCCCC1	-1.36%	
CCn1c2ccccc2c2cc(NC(=O)C/C(C)=N/NC(=O)c3ccccc3N)ccc21		2.24 µM (active)
CCNc1ncc2nc(-c3ccc(OC)cc3)c(=O)n(Cc3cccs3)c2n1	1.48%	
COc1ccccc1CN1CCC2(CCNCC2)CC1	-22.3%	
O=C(O)c1cc(-c2ccc3cc4c(cc3c2)OCO4)nc2ccccc12	35.1% [at 11.4 µM]	
COc1cccc(CNCCNC(=O)c2nonc2N)c1		15.8 µM (active)
